This is an account of results in PubChem BioAssay (NCATS).

Structures are written as SMILES. Results filed as inconclusive are left out. A call without a number means that no potency is given here. Activity calls are given as the source filed them. Calls come from the whole dose curve; as a rule, active = well fitted cell-killing curve with a large enough effect; inconclusive = small, poorly fitted or top-dose-only effect, or effect the other way; inactive = no such curve, though single readings can be large or run the other way. Non-standard residues stand in square brackets, D forms with d. Residues, ends and D or L forms follow the SMILES beside them. Peptide text beside a SMILES is read from it. *: point of attachment. Sta = CC(C)C[C@H](N)[C@@H](O)CC(=O)O; Isovaleryl = CC(C)CC(=O)*
Potency is the fitted concentration of half-maximal effect.

The experiment can be described thus: Quantitative High-Throughput drug screen in 47 multiple myeloma cell lines against the NCATS MIPE library collection: KMS27_JCRB cell viability assay (AID 1918970). Note: nearly all actives have a fitted effect of over 30% in size. The conditions noted are these: KMS27 myeloma cells, CellTiter-Glo ATP viability, 48 h; series mostly up to 45.8 µM. From the text:
PI: Beverly A. Mock Ph.D.
Laboratory of Cancer Biology and Genetics,
Center for Cancer Research, National Cancer Institute,
National Institute of Health, Bethesda, Maryland
Drug resistance and disease progression are common in multiple myeloma (MM) patients, underscoring the need for new therapeutic combinations. […] We hypothesized that effective combinations would reduce MYC expression and enhance p16 activity. […] These preclinical data identify potentially useful drug combinations for evaluation in drug-resistant MM and reveal potential mechanisms of combined drug sensitivity.
Described herein is the primary MIPE qHTS used to cherrypick compounds. Validated compounds were then further tested for potential synergistic activiy.
[1] Peat TJ, Gaikwad SM, Dubois W, Gyabaah-Kessie N, Zhang S, Gorjifard S, Phyo Z, Andres M, Hughitt VK, Simpson RM, Miller MA, Girvin AT, Taylor A, Williams D, D'Antonio N, Zhang Y, Rajagopalan A, Flietner E, Wilson K, Zhang X, Shinn P, Klumpp-Thomas C, McKnight C, Itkin Z, Chen L, Kazandijian D, Zhang J, Michalowski AM, Simmons JK, Keats J, Thomas CJ, Mock BA. Drug combinations identified by high-throughput screening promote cell cycle transition and upregulate Smad pathways in myeloma. […] Epub 2023 Jun 24. PMID: 37356470; PMCID: PMC10408729.
SEQUENCE No. (e.g., 1, 2, 3, etc.); […] (e.g., Cells, Incubation, Reagent, etc.); VALUE and DESCRIPTION.
1; Cells; 5 uL; white, solid bottom 1536-well Greiner assay plate.
2; Compounds; 23 nL; Kalypsis pin tool (Wako USA) equipped with a 1536-well pin head to transfer to the assay plates.
3; Incubation; 48 hours; 37C incubation.
4; Reagent;5uL; CellTiter Glo (Promega).
5; Detector; 425V; Luminescence; Viewlux PerkinElmer.
NOTES (numbers refer to Sequence numbers above)
1. The cell-based screening methods employed in this study were like those previously published. Briefly, the corresponding myeloma cell lines were screened in 1,536-well plates with 500 cells, 5-uL per well for inhibition of cell viability (assessed by measuring ATP levels with CellTiterGlo).
2. NCATS MIPE 4.0 library of approved and investigational drugs were added using the Kalypsis pin tool. Wells treated with DMSO only for 100% viability and media only wells for 0% viability were used as controls.
3. The assay plates were covered and incubated for 48 hours in a 37C, 5% CO2 incubator with controlled humidity.
4. After 48 hours, CellTilter-GloTM luminescent substrate mix (Promega) reagent was added to the assay plate and plates we incubated for 5 min at room temperature.
5. Signal was measured as median relative luminescence units on a ViewLux (PerkinElmer) multiplate reader.
[1] Heske CM, Davis MI, Baumgart JT, Wilson K, Gormally MV, Chen L, Zhang X, Ceribelli M, Duveau DY, Guha R, Ferrer M, Arnaldez FI, Ji J, Tran HL, Zhang Y, Mendoza A, Helman LJ, Thomas CJ. Matrix Screen Identifies Synergistic Combination of PARP Inhibitors and Nicotinamide Phosphoribosyltransferase (NAMPT) Inhibitors in Ewing Sarcoma. Clin Cancer Res. 2017 Dec 1;23(23):7301-7311. doi: 10.1158/1078-0432.CCR-17-1121. Epub 2017 Sep 12. PMID: 28899971; PMCID: PMC6636827.
Turning to `Nc1nc(N)c(N=O)c(OCC2CCCCC2)n1`, the Potency was 6.62 µM (active).

Regarding `CNC[C@H](O)c1ccc(O)c(O)c1`, the Potency result was “inactive”.

For `Clc1ccc(C(Cn2ccnc2)OCc2c(Cl)cccc2Cl)c(Cl)c1` (stereo not given), the Potency was 23.5 µM (active). Consider `Nc1cccc2c1CN(C1CCC(=O)NC1=O)C2=O` (stereo not given), for which the Potency result was “inactive”.

Take `O=C1NC(=O)C(c2ccccc2[N+](=O)[O-])=C1Nc1ccc(O)c(Cl)c1`: the Potency entry is “inactive”. Take `O=P(O)(O)C(O)(Cn1ccnc1)P(=O)(O)O`: the Potency entry was “inactive”. As to `CCCCCCCCOc1ccccc1C(=O)Nc1ccc(C(=O)OCC[N+](C)(CC)CC)cc1`, the Potency is 6.62 µM (active). As for `O=C1CCc2ccc(OCCCCN3CCN(c4cccc(Cl)c4Cl)CC3)cc2N1`, the Potency entry is “inactive”. With `CC1=C(C(=O)O)N2C(=O)[C@@H](NC(=O)[C@H](N)C3=CCC=CC3)[C@H]2SC1`, the Potency entry was “inactive”.

Regarding `CCC[C@@H]1C[C@@H](C(=O)N[C@@H]([C@H]2O[C@H](SC)[C@H](O)[C@@H](O)[C@H]2O)[C@@H](C)O)N(C)C1`, the Potency result is “inactive”. With `CC(C)CC(=O)N[C@H](C(=O)N[C@H](C(=O)N[C@@H](CC(C)C)[C@@H](O)CC(=O)N[C@@H](C)C(=O)N[C@@H](CC(C)C)[C@@H](O)CC(=O)O)C(C)C)C(C)C` (Isovaleryl-VV[Sta]A[Sta]-OH), the Potency entry was “inactive”. In the case of `Cc1nc2n(c(=O)c1CCN1CCC(c3noc4cc(F)ccc34)CC1)CCCC2`, the Potency result was “inactive”. As for `C[C@]12CCC(=O)C=C1CC[C@@H]1[C@H]2[C@@H](O)C[C@@]2(C)[C@H]1CC[C@]2(O)C(=O)CO`, the Potency entry is “inactive”. Take `O=C(O)c1cn(-c2ccc(F)cc2)c2cc(N3CCNCC3)c(F)cc2c1=O`: the Potency result was “inactive”. For the molecule `CC1(C)NC(=O)N(c2ccc([N+](=O)[O-])c(C(F)(F)F)c2)C1=O`, the Potency entry is “inactive”. Turning to `O=C(OC1C[C@H]2CC[C@@H](C1)[N+]21CCCC1)C(O)(c1ccccc1)c1ccccc1` (stereo not given in full), the Potency result is “inactive”.

Take `CNC[C@@H](O)[C@@H](O)[C@H](O)[C@H](O)CO`: the Potency entry is “inactive”. Turning to `COC1=C(OC)C(=O)C(CCCCCCCCCCO)=C(C)C1=O`, the Potency is 18.7 µM (active). Turning to `CCOC(=O)C(C)Oc1cccc2c(=O)n(CC(=O)Nc3ccc4c(c3)OCCO4)ccc12` (stereo not given), the Potency result was “inactive”. Regarding `Cc1ccc(S(=O)(=O)NC(=O)NN2CC3CCCC3C2)cc1` (stereo not given), the Potency was 20.9 µM (active). Turning to `Nc1ncn([C@H]2C[C@H](O)[C@@H](CO)O2)c(=O)n1`, the Potency result was “inactive”.

`CCCCCCCCCCCCCCCCCCCCCCO`: the Potency entry was “inactive”.

For `N=C(N)c1ccc2cc(OC(=O)c3ccc(N=C(N)N)cc3)ccc2c1`, the Potency result is “inactive”. Next, `CCCS(=O)c1ccc2nc(NC(=O)OC)[nH]c2c1` (stereo not given): “inactive”; `CC1(C)C(=O)N(CCN2CCC(C(=O)c3ccc(F)cc3)CC2)c2ccccc21`: 13.2 µM (active); `Clc1ccc(C(Cn2ccnc2)OCc2ccc(Sc3ccccc3)cc2)c(Cl)c1` (stereo not given): 18.7 µM (active). Consider `O=C(O)CCNC(=O)c1ccc(N=Nc2ccc(O)c(C(=O)O)c2)cc1`, for which the Potency entry was “inactive”. For the molecule `Cc1cc(=O)oc2cc(O)ccc12`, the Potency entry was “inactive”. Under `CC(C)c1ccc2c(c1)c(SC(C)(C)C)c(CC(C)(C)C(=O)O)n2Cc1ccc(Cl)cc1` stands “inactive”; under `Cc1nc(-c2ccc(OCC(C)C)c(C#N)c2)sc1C(=O)O`, “inactive”; under `CC[C@]1(O)C[C@H]2CN(CCc3c([nH]c4ccccc34)[C@@](C(=O)OC)(c3cc4c(cc3OC)N(C=O)[C@H]3[C@@](O)(C(=O)OC)[C@H](OC(C)=O)[C@]5(CC)C=CCN6CC[C@]43[C@@H]65)C2)C1`, 0.0166 µM (active). On to `O=C(NC(Cc1cc(=O)[nH]c2ccccc12)C(=O)O)c1ccc(Cl)cc1` (stereo not given), for which the Potency entry was “inactive”. Consider `COC(=O)[C@H](Cc1ccccc1)NC(=O)[C@@H](N)CC(=O)O` (H-Asp-Phe-OMe), for which the Potency result is “inactive”. Next, `Cc1cc(Cl)ccc1OCCCC(=O)NO`: 3.32 µM (active); `O=c1ccc2ccc(O)c(O)c2o1`: 18.7 µM (active); `C=C(c1ccc(C(=O)O)cc1)c1cc2c(cc1C)C(C)(C)CCC2(C)C`: 0.0418 µM (active). Next, `COC(=O)N[C@H](C(=O)N[C@@H](Cc1ccccc1)[C@@H](O)CN(Cc1ccc(-c2ccccn2)cc1)NC(=O)[C@@H](NC(=O)OC)C(C)(C)C)C(C)(C)C`: “inactive”.

For `Nc1nc(OCc2ccccc2)c2[nH]cnc2n1`, the Potency was 14.8 µM (active). For `Nc1nc(Cl)nc2c1ncn2[C@H]1C[C@H](O)[C@@H](CO)O1`, the Potency was 0.296 µM (active). On to `COC(=O)C1=C(C)NC(C)=C(C(=O)OC(C)C)C1c1cccc2nonc12` (stereo not given), for which the Potency entry was “inactive”.
